# According to PubChem BioAssay (NCATS):
# Records with an inconclusive call do not appear. Where a call stands in place of a potency, no number is given. Calls of active or inactive are those of the source. The call rests on the fitted dose curve; in most records, active means well fitted inhibition curve with a large enough effect; inconclusive means small, poorly fitted or top-dose-only effect; inactive means flat fitted curve, though single readings scatter.
# Experiments:
# Assay in all cases: qHTS profiling for inhibitors of Plasmodium falciparum proliferation (AID 504749); further: nearly all actives have a fitted effect of over 60% in size
# Details in all cases: P. falciparum in erythrocytes, SYBR Green DNA, 72 h; series mostly up to 28.7 µM
# [1] = system: CP291
# Procedure, shortened: (§1)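 Fluorescence of SYBR Green-bound parasite DNA, read at 485/535 nm, served as the growth measure. Infected erythrocytes were cultured with compound 72 h; artemisinin (0.29 uM) and DMSO wells defined the normalization range.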
# [2] = system: CP297
# Procedure, shortened: as §1
# [3] = system: CP305
# Procedure, shortened: as §1
# [4] = system: CP315
# Procedure, shortened: as §1
# [5] = system: CP325
# Procedure, shortened: as §1
# [6] = system: CP329
# Procedure, shortened: as §1
# [7] = system: CP335
# Procedure, shortened: as §1
# [8] = system: DFO2036
# Procedure, shortened: as §1
# [9] = system: DIV14
# Procedure, shortened: as §1
# [10] = system: DIV17
# Procedure, shortened: as §1
# [11] = system: DIV30
# Procedure, shortened: as §1
# [12] = system: Dd2
# Procedure, shortened: as §1
# [13] = system: ECU
# Procedure, shortened: as §1
# [14] = system: FAB9
# Procedure, shortened: as §1
# [15] = system: GB4
# Procedure, shortened: as §1
# [16] = system: HB3
# Procedure, shortened: as §1
# [17] = system: ICS
# Procedure, shortened: as §1
# [18] = system: JCK
# Procedure, shortened: as §1
# [19] = system: N140
# Procedure, shortened: as §1
# [20] = system: P93_24
# Procedure, shortened: as §1
# Potency means the concentration at half of the fitted maximal effect.
Structure (SMILES),Potency [1],Potency [2],Potency [3],Potency [4],Potency [5],Potency [6],Potency [7],Potency [8],Potency [9],Potency [10],Potency [11],Potency [12],Potency [13],Potency [14],Potency [15],Potency [16],Potency [17],Potency [18],Potency [19],Potency [20]
O=C(O)COc1nn(Cc2ccccc2)c2ccccc12,inactive,inactive,inactive,inactive,inactive,inactive,inactive,inactive,inactive,inactive,inactive,inactive,inactive,inactive,inactive,inactive,inactive,inactive,inactive,inactive
N[C@@H](CSCCCO)C(=O)O,inactive,inactive,inactive,inactive,inactive,inactive,inactive,inactive,inactive,inactive,inactive,inactive,inactive,inactive,inactive,inactive,inactive,inactive,inactive,inactive
O=c1[nH]c(=O)c2[nH]c(=O)[nH]c2[nH]1,inactive,inactive,inactive,inactive,inactive,inactive,inactive,inactive,inactive,inactive,inactive,inactive,inactive,inactive,inactive,inactive,inactive,inactive,inactive,inactive
CCC(=O)c1ccc(O)cc1,inactive,inactive,inactive,inactive,inactive,inactive,inactive,inactive,inactive,inactive,inactive,inactive,inactive,inactive,inactive,inactive,inactive,inactive,inactive,inactive
O=C(O)c1ccccc1-c1ccc(C(F)(F)F)cc1,inactive,inactive,inactive,inactive,inactive,inactive,inactive,inactive,inactive,inactive,inactive,inactive,inactive,inactive,inactive,inactive,inactive,inactive,inactive,inactive
CC(O)COc1ccccc1 (configuration not stated),inactive,inactive,inactive,inactive,inactive,inactive,inactive,inactive,inactive,inactive,inactive,inactive,inactive,inactive,inactive,inactive,inactive,inactive,inactive,inactive
O=C(Oc1ccccc1C(=O)O)c1ccccc1O,inactive,inactive,inactive,inactive,inactive,inactive,inactive,inactive,inactive,inactive,inactive,inactive,inactive,inactive,inactive,inactive,inactive,inactive,inactive,inactive
CC(=O)c1ccc2c(c1)N(CCCN(C)C)c1ccccc1S2,inactive,inactive,inactive,inactive,inactive,inactive,inactive,inactive,,,inactive,,inactive,inactive,,inactive,inactive,,inactive,
CCCCOC(=O)c1ccc(O)cc1,inactive,inactive,inactive,inactive,inactive,inactive,inactive,inactive,inactive,inactive,inactive,inactive,inactive,inactive,inactive,inactive,,inactive,inactive,inactive
C[C@H]1O[C@@H](n2cc(F)c(=O)[nH]c2=O)[C@H](O)[C@@H]1O,inactive,inactive,inactive,inactive,inactive,inactive,inactive,inactive,inactive,inactive,inactive,inactive,inactive,inactive,inactive,inactive,,inactive,inactive,inactive
Cc1c(Cl)cccc1Nc1ccccc1C(=O)O,inactive,inactive,inactive,inactive,inactive,inactive,inactive,inactive,inactive,inactive,inactive,inactive,inactive,inactive,inactive,,,inactive,inactive,inactive
Cc1cc(C(C#N)c2ccc(Cl)cc2)c(Cl)cc1NC(=O)c1cc(I)cc(I)c1O (configuration not stated),inactive,inactive,inactive,,inactive,inactive,inactive,inactive,inactive,inactive,inactive,inactive,inactive,inactive,inactive,inactive,inactive,inactive,inactive,inactive
COc1ccc(Cl)cc1C(=O)NCCc1ccc(S(=O)(=O)NC(=O)NC2CCCCC2)cc1,inactive,inactive,inactive,inactive,inactive,inactive,inactive,inactive,inactive,inactive,inactive,inactive,,inactive,inactive,inactive,inactive,inactive,inactive,inactive
OCc1cc(C(O)CNCCCCCCOCCCCc2ccccc2)ccc1O (configuration not stated),inactive,inactive,inactive,inactive,inactive,inactive,,inactive,,,,inactive,inactive,inactive,9530 nM (active),inactive,,inactive,inactive,
O=C1O[C@H]([C@@H](O)CO)C(O)=C1O,inactive,inactive,inactive,inactive,inactive,inactive,inactive,inactive,inactive,inactive,inactive,inactive,,inactive,inactive,inactive,inactive,inactive,inactive,inactive
O=c1cc[nH]c(=S)[nH]1,inactive,,inactive,inactive,inactive,inactive,inactive,inactive,inactive,inactive,inactive,inactive,inactive,inactive,inactive,inactive,inactive,inactive,inactive,inactive
CCCc1c(OCCCCc2nn[nH]n2)ccc(C(C)=O)c1O,inactive,inactive,inactive,,inactive,inactive,inactive,inactive,inactive,inactive,inactive,inactive,inactive,inactive,inactive,inactive,inactive,inactive,inactive,inactive
O=C(O)CN1C(=O)c2cccc3cccc(c23)C1=O,inactive,inactive,inactive,inactive,inactive,inactive,inactive,inactive,inactive,inactive,inactive,inactive,inactive,inactive,,inactive,inactive,inactive,inactive,
CC1=C(CC(=O)O)c2cc(F)ccc2/C1=C\c1ccc(S(C)=O)cc1 (configuration not stated),inactive,inactive,inactive,inactive,inactive,inactive,inactive,inactive,inactive,inactive,inactive,inactive,inactive,inactive,inactive,inactive,,inactive,inactive,inactive
O=S(=O)(O)c1cc(I)c(O)c2ncccc12,inactive,inactive,inactive,inactive,inactive,inactive,inactive,inactive,inactive,inactive,inactive,inactive,inactive,inactive,inactive,inactive,,inactive,inactive,inactive
O=C(CCCN1CCN(c2ccccn2)CC1)c1ccc(F)cc1,inactive,inactive,inactive,inactive,inactive,inactive,inactive,inactive,,,inactive,inactive,inactive,inactive,inactive,inactive,inactive,inactive,inactive,inactive
COC(=O)C1=C(C)NC(C)=C(C(=O)OC)C1c1ccccc1[N+](=O)[O-],inactive,inactive,inactive,inactive,inactive,inactive,inactive,inactive,inactive,,inactive,inactive,inactive,inactive,inactive,inactive,,inactive,inactive,inactive
Oc1cn2c(n1)Nc1ccc(Cl)c(Cl)c1C2,inactive,inactive,inactive,inactive,inactive,inactive,inactive,inactive,inactive,inactive,inactive,inactive,inactive,inactive,inactive,inactive,,inactive,inactive,inactive
Nc1ccc(S(=O)(=O)Nc2ccc(Cl)nn2)cc1,inactive,inactive,inactive,inactive,inactive,inactive,,,inactive,inactive,inactive,,,,inactive,,inactive,891 nM (active),,
C[C@]12C[C@H](O)[C@H]3[C@@H](CCC4=CC(=O)CC[C@@]43C)[C@@H]1CC[C@@H]2C(=O)CO,inactive,inactive,inactive,inactive,inactive,inactive,inactive,,inactive,inactive,inactive,,,,inactive,,inactive,,,
CCn1cc(C(=O)O)c(=O)c2cnc(N3CCNCC3)nc21,inactive,inactive,inactive,inactive,inactive,inactive,inactive,inactive,inactive,inactive,inactive,inactive,inactive,inactive,inactive,inactive,,inactive,inactive,inactive
Cc1cc(N)c2ccccc2[n+]1CCCCCCCCCC[n+]1c(C)cc(N)c2ccccc21,405 nM (active),405 nM (active),228 nM (active),721 nM (active),572 nM (active),642 nM (active),,79.4 nM (active),161 nM (active),287 nM (active),256 nM (active),63.1 nM (active),2510 nM (active),199 nM (active),144 nM (active),794 nM (active),100 nM (active),1120 nM (active),251 nM (active),70.8 nM (active)
